From PubChem
Tg IFNy HTS – T. gondii growth inhibition under IFN-gamma | Toxoplasma gondii growth in IFN-gamma-treated host cells; stronger effect = lower value | activity change, negative = inhibition, % (no concentration beside the values) | hit rate 3.8% among 69,000 | AID 1259416; in the data active = activity change below about -70%, passing the limit was not always enough;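 also: host cells are HeLa cells infected with Toxoplasma gondii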
* marks the source's active call; other numbers are inactive results; ! = a repeat was not active. This is one part of a sample in which hits are shown more often than they occur.

SMILES	Tg IFNy HTS
O=C(Nc1nnc(SCc2ccccc2)s1)C1COc2ccccc2C1 (centres undefined)	-83.3*
CCc1cc(CNC(=O)Cn2c(C(F)(F)F)nc3ccccc32)on1	24.1
O=C(Nc1cccc(F)c1)C1CCN(S(=O)(=O)c2ccc3[nH]c(=O)ccc3c2)CC1	71.9
COc1ccc(C(=O)Nc2ccc(-c3nc(-c4cc(C)ccc4C)co3)cc2)cc1OC	7.0
COc1cc([C@@H]2c3cc4c(cc3[C@H](O)[C@H]3COC(=O)[C@H]23)OCO4)cc(OC)c1OC	-76.2*!
O=C(/C=C/c1ccc2c(c1)OCO2)N1CCCCC1	94.6
CCN1c2cc(C)ccc2-n2cccc2C12CCN(S(=O)(=O)Cc1ccccc1)CC2	-67.0
COc1ccc(-c2nc(NC3CCN(Cc4ccccc4)CC3)c3ccccc3n2)cc1	-51.3
CCOc1ccc(-c2nc3c(s2)CN(S(=O)(=O)c2cc(C)cc(C)c2)CC3)cc1	-95.1*
CCOC(CN1CCN(CC(C)C(=O)c2ccccc2)CC1)c1ccccc1 (centres undefined)	-9.5
COc1ccc(S(=O)(=O)Nc2ccc3c(c2)C(=O)N([C@H](C)CO)C[C@H](C)[C@@H](CN(C)Cc2ccc(C(F)(F)F)cc2)OCCCC[C@@H](C)O3)cc1	-90.9*
CC(C)n1c2ccccc2c2c1cc(C(=O)Cc1ccccn1)n2-c1ncccn1	7.6
Cc1ccc(-c2coc(-c3ccc(NC(=O)NCc4cccc(F)c4)cc3)n2)c(C)c1	24.6
CCc1ccc(NC(=O)N2CCN(Cc3nc(-c4ccccc4C)oc3C)CC2)cc1	8.5
CNc1cc2c(Nc3cccc(Br)c3)ncnc2cn1	-16.4
C=CC(=O)Nc1cc(Nc2nccc(-c3cn(C)c4ccccc34)n2)c(OC)cc1N(C)CCN(C)C	-74.0*
COc1cncc(C(=O)Nc2cc(F)cc(F)c2)c1	47.7
CC(C)Oc1ccc(C(=O)N2CCN(S(=O)(=O)c3cc4c5c(c3)CCN5C(=O)CC4)CC2)cc1	-0.8
CC(=O)Nc1cc2cc(Cl)cc(Cl)c2oc1=O	-6.1
CCOc1ccc(-c2ccccc2NC(=O)C2CC2)cc1	23.0
CCN1c2cc(C)ccc2-n2cccc2C12CCN(C(=O)c1ccccc1Br)CC2	-1.5
O=C1N(Cc2ccccn2)C(=O)C2(CCN(CC3CC=CCC3)CC2)N1Cc1ccccc1 (centres undefined)	-3.2
Cc1nc(-c2ccc(F)cc2)sc1CCNC(=O)C12CC3CC(CC(C3)C1)C2	-91.3*
Clc1cc2c(c(CSc3ccccc3C3=NCCCN3)c1)OCOC2	37.8
Cc1ccc(C2(O)C(=O)N(Cc3nc(-c4ccccc4)oc3C)c3ccccc32)cc1 (centres undefined)	-48.1
SMILES	Tg IFNy HTS
COc1ccc(-c2nnc(-c3nc(NC4CCCCC4)c4ccccc4n3)o2)cc1	-23.4
Cc1ccn2c(C(=O)N3CCCC(Nc4cccc(F)c4)C3)nnc2n1 (centres undefined)	3.4
CCOc1ccc(CC(=O)NCCc2sc(-c3ccc(F)cc3)nc2C)cc1	-93.2*
Cc1cc(C)n(Cc2nc(-c3ccc(NC(=O)c4sccc4C)cc3)oc2C)n1	-57.4
CCN(CCN(C)C)c1nc(-c2ccc(OC)cc2)nc2ccccc12	-69.9
CCOc1ccc(Nc2nc(N)nc(CN3CCN(C)CC3)n2)cc1	30.8
O=C(c1ncoc1-c1ccc(F)cc1)N1CCC2(CC1)C(=O)NCN2c1ccccc1	20.9
COc1ccc(-c2nc(CNS(=O)(=O)c3ccc(C(C)C)cc3)c(C)o2)cc1	-74.7*
CC1COC2(CCCN(C(=O)c3cnccn3)C2)C1 (centres undefined)	56.3
COc1ccc(-c2nc(CNS(=O)(=O)c3ccc(F)cc3)c(C)o2)cc1	32.6
Cc1cnc(CNc2nc(CCN)nc3sc(C)c(C)c23)cn1	-4.6
Cc1cc(C)n(-c2ncnc3c2nnn3Cc2ccccc2Cl)n1	-56.0
Cc1oc(C2CCN(C(=O)Cc3ccccc3Cl)CC2)nc1C(=O)N1CCCC1	-44.7
CCCn1ccnc1CN(C)Cc1nc(-c2cccnc2)no1	-31.1
CC(C)c1nnsc1CN1CCCC2(CC1)CN(C)C(=O)O2 (centres undefined)	0.3
C=CCOCC1c2nnn(CC)c2CCN1C(=O)c1cscn1 (centres undefined)	-26.8
N=C1SC(c2ccccc2)C(=O)N1c1nc2ccccc2s1 (centres undefined)	-82.1*
O=C(Cc1ccccc1)Nc1nccs1	-3.8
CC1CCN(S(=O)(=O)c2ccc3c(c2)CCC(=O)N3CC(=O)NCc2ccc3c(c2)OCO3)CC1	-26.8
COc1cc(C(=O)N2CCc3c([nH]c4ccccc34)C2c2ccc(C)cc2)cc(OC)c1OC (centres undefined)	265.0
CCN(CC)S(=O)(=O)c1ccc2c(c1)N(Cc1nc(-c3ccccc3)oc1C)C(=O)CS2	-79.5*
CO/N=C(/C(=O)NC1C(=O)N2C(C(=O)O)=C(CSc3nc(=O)c(=O)[nH]n3C)CSC12)c1csc(N)n1 (centres undefined)	-6.4
CC1=NN(C(=O)CCCc2ccccc2)C(O)(c2ccc(Br)cc2)C1 (centres undefined)	10.5
CCOC(=O)c1ccc(NC(=O)NCC(c2cccnc2)c2c[nH]c3ccccc23)cc1 (centres undefined)	49.6
O=C(c1cc2cccnc2n(Cc2ccccc2F)c1=O)N1CCN(c2ccccc2F)CC1	35.8
SMILES	Tg IFNy HTS
Cc1ccccc1NC(=O)Cn1ncc2c(N3CCN(c4ccccc4)CC3)ncnc21	94.3
CN1CC(c2ccccc2)C2(CCN(S(=O)(=O)N(C)C)C2)C1=O (centres undefined)	-10.8
COc1ccccc1N1CCN(C(=O)c2cc3cccnc3n(Cc3ccccc3)c2=O)CC1	28.2
Cc1ccc(NC(=O)NC(=O)c2c(C)noc2-c2snnc2C)cc1	-106.5*
COc1ccc2c(c1)CC(NCCc1csc(-c3cccnc3)n1)CC2 (centres undefined)	1.0
CCOC(=O)c1[nH]c(=O)[nH]c1CN1[C@@H]2CC[C@H]1CN(C)C(=O)C2	5.2
CCOc1ccccc1-c1nc(Cn2ccn3nc(-c4cccs4)cc3c2=O)c(C)o1	-87.4*
CCOc1cccc(C2c3[nH]c4ccccc4c3CCN2C(=O)c2cccnc2)c1 (centres undefined)	189.0
Cc1nc(-c2cccc(NS(=O)(=O)c3cn(C)nc3C)c2)cs1	9.7
Cc1nc(-c2cccnc2)ncc1C(=O)N1CCN2CCNC(=O)C2C1 (centres undefined)	-1.2
COc1cc(C(=O)N(C)CCOc2ccccc2OC)c2ccccc2n1	-93.2*
O=C(NCc1ccc(N2CCOCC2)cc1)c1csc(-c2ccc(N3CCCC3)nc2)n1	84.3
CC(=O)N1CCCC(CCCc2ccncc2)(C(=O)O)C1 (centres undefined)	1.3
CCC(CC)n1nc(C)cc1NC(=O)CN1C(=O)COc2ccc(C)cc21	0.9
C=C(C)COc1cccc(CN2CCC3(CC2)CNC(=O)C3)c1	-10.1
CCc1ccc(-c2nccn2Cc2cc(C)no2)o1	0.5
Cc1ccc(NC(=O)c2ccc3c(c2)c(C)cn3C)c(-c2cc(C)[nH]n2)c1	-48.5
Cc1ccc(NC2(C(=O)N3CCCC3c3cc(C)no3)CCCC2)cc1 (centres undefined)	0.6
CCOc1cc(C(F)(F)F)c(C(=O)N(CC)c2ccc(Cl)cc2)cn1	2.6
Cc1cc(CN(C)Cc2nc3ccccc3n2C(C)c2ccccc2)n[nH]1 (centres undefined)	-79.2*
